Screening results deposited in PubChem BioAssay by National Center for Advancing Translational Sciences (NCATS).
An excerpt weighted towards active compounds, which were near 12% of everything screened.
Sm TGR block: qHTS Assay for the Inhibitors of Schistosoma Mansoni Peroxiredoxins; Schistosoma mansoni thioredoxin glutathione reductase (TGR), Q962Y6; purified TGR, DTNB reduction, TNB absorbance 405 nm; Potency, µM (highest dose often 114 µM), without a hit: top-dose activity change, negative = inhibition, usual class: inhibitors; actives 3% (n = 360,000); further: on the % scale 0 is the no-effect control and ±100 the full control effect; nearly all actives have a fitted effect of over 60% in size
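First, TGR (20 nM dispensed) and NADPH were mixed with compound. Second, a 15 min room-temperature incubation followed. Third, further NADPH and then DTNB were added to start the reaction. Finally, TNB absorbance was monitored kinetically.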
Pf growth 48h: Primary qHTS for delayed death inhibitors of the malarial parasite plastid, 48 hour incubation. AID 504832, 2011. actives 5.9% (n = 310,000). P. falciparum luciferase growth in erythrocytes, 48 h. Potency, µM (titrated, usually from 28.7 µM), without a hit: top-dose activity change, negative = inhibition, hits mostly inhibitors; further: on the % scale 0 is the no-effect control and ±100 the full control effect
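Read-out is firefly luciferase luminescence from an integrated reporter in P. falciparum, so falling signal marks reduced parasite growth. Infected erythrocytes were at 2% hematocrit and 0.1% parasitemia (final) in Albumax-supplemented RPMI 1640.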
AmpC inh no detg: qHTS Inhibitors of AmpC Beta-Lactamase (assay without detergent); AID 485341, 2010; P00811; Potency, µM (doses to about 57.1 µM), without a hit: top-dose activity change, negative = inhibition, usual class: inhibitors; AmpC nitrocefin hydrolysis, absorbance 480 nm, 0.0001% Triton; actives 0.52% (n = 330,000);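 further: plate controls were no compound for no effect and no enzyme for full effect; nearly all actives have a fitted effect of over 20% in size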
Target sequence (P00811 whole entry, looked up): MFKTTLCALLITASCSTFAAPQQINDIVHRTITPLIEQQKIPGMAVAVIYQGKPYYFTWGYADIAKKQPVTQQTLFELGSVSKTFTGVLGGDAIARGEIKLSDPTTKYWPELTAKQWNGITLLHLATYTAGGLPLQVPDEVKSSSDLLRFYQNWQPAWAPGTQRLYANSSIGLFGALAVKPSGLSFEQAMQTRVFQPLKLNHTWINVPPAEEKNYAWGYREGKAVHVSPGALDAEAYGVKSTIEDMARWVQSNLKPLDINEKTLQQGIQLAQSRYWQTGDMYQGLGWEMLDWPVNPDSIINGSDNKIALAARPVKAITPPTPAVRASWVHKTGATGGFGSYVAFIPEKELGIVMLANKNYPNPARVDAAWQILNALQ
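AmpC (5.3 nM in the dispensed reagent) in 20 mM phosphate pH 7.0 with 0.01% (detergent screen) or 0.0001% Triton X-100 was preincubated with compounds for 15 min at room temperature. Nitrocefin was then added from an 800 uM solution, and hydrolysis was followed at 480 nm.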
AmpC inh detg: qHTS Inhibitors of AmpC Beta-Lactamase (assay with detergent); P00811; AmpC hydrolysis of nitrocefin, absorbance 480 nm, 0.01% Triton; Potency, µM (highest dose often 114 µM), without a hit: top-dose activity change, negative = inhibition, actives largely listed as inhibitors; actives 0.041% (n = 370,000);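 further: 0% = no-compound wells and -100% = no-enzyme wells; nearly all actives have a fitted effect of over 25% in size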
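AmpC (5.3 nM in the dispensed reagent) in 20 mM phosphate pH 7.0 with 0.01% (detergent screen) or 0.0001% Triton X-100 was preincubated with compounds for 15 min at room temperature. Nitrocefin was then added from an 800 uM solution, and hydrolysis was followed at 480 nm.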
SARS PLP yeast: qHTS of Yeast-based Assay for SARS-CoV PLP | AID 485353, 2010 | actives 0.19% (n = 330,000) | Potency, µM (doses to about 32.9 µM), for inactives: at the highest dose activity, positive = growth rescue, actives largely listed as activators | S. cerevisiae expressing SARS-CoV PLpro, growth rescue; calls by dose curve; further: 0% is about no effect; nearly all actives have a fitted effect of over 55% in size
Pf growth 96h: Primary qHTS for delayed death inhibitors of the malarial parasite plastid, 96 hour incubation; AID 504834, 2011; actives 6.9% (n = 320,000); P. falciparum luciferase reporter growth, 96 h; Potency, µM (top dose mostly 28.7 µM), for the others: at the top dose activity change, negative = inhibition, hits mostly inhibitors; further: on the % scale 0 is the no-effect control and ±100 the full control effect
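Compounds incubated with erythrocytes infected by luciferase-expressing P. falciparum (2% hematocrit, 0.05% parasitemia final) for 96 hours, 37 C in 5% CO2. Growth inhibition scored as decreased luciferase luminescence.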
Numbers without * were called inactive; ? = inconclusive; nt = no result given; [ ] = remark or other dose. Unless noted, the call rests on the fitted dose curve; in most records, active means well fitted curve in the direction sought with a large enough effect; inconclusive means small, poorly fitted or top-dose-only effect, or another doubt; inactive means no such curve, though single readings can be large; an effect the other way counts as inactive or inconclusive. Potency means the concentration at half of the fitted maximal effect.

SMILES | Sm TGR block | Pf growth 48h | AmpC inh no detg | AmpC inh detg | SARS PLP yeast | Pf growth 96h
O=C(Nc1ccc(Br)cc1)c1ccc(Cl)c(S(=O)(=O)N2CCCCCC2)c1 | 13% | nt | nt | 1% | nt | nt
CCOC(=O)c1c(C)[nH]c(C)c1C(=O)COc1ncnc2cc([N+](=O)[O-])ccc12 | -14% | ? | -8%[11.4 µM] | -9% | 0% | -64%
COc1ccc(C2CC(c3ccccc3)=NN2S(=O)(=O)c2ccccc2)cc1 (centres undefined) | 1% | ? | -21% | 3% | 0% | ?
CC(C)c1ccc(S(=O)(=O)N2CCN(C(=O)CCNC(=O)Nc3ccccc3)CC2)cc1 | -8% | 12µM* | 96% | ? | 0% | ?
Cc1ccc(CNC(=O)c2ccc(N3CCC4(CC3)CC(c3ccccc3)=NO4)c(NC(=O)c3ccc(Br)cc3)c2)cc1 | -1% | ? | -45% | -1% | 2% | ?
COc1ccccc1NS(=O)(=O)c1ccc(C(=O)N2CCCCCCC2)cc1 | -2% | ? | 73% | 1% | 6% | ?
CC1(c2nnc(-c3cccc(Cl)c3)o2)CC(c2cccc([N+](=O)[O-])c2)=NO1 (centres undefined) | 45µM* | 15% | -24% | -18% | -13% | 40%
Cc1csc(C(=O)O)c1NC(=O)c1c(Cl)cccc1Cl | -36% | ? | -10% | -5% | 2% | -6%
O=C(OCCCOc1ccc(F)cc1)c1ccc(O)cc1O | 5% | 24% | 3.2µM* | -6% | -11% | 27%
COc1cc(NC(=S)NCCc2ccc(S(N)(=O)=O)cc2)c(OC)cc1Cl | -29% | 37%[5.75 µM] | -1%[2.29 µM] | 3% | 0% | ?
COc1ccc(Cl)cc1Nc1ncnc2c1nc1n2CCCC1 | 1% | nt | nt | 16% | nt | nt
Cc1cccc(N2CCN(c3nc4ccc(Cl)cc4n4cnnc34)CC2)c1C | 1% | ? | -10% | -13% | 6% | 3%
C=CCn1c(SCc2ccc(Cl)cc2)nc2cc(C(=O)N3CCC(C(N)=O)CC3)ccc2c1=O | 1% | ? | -10% | -10% | -3% | 6.6µM*
CCC(=O)c1c(NC(C)C)cc(C)oc1=O | -13% | ? | -15% | -7% | -3% | ?
CCOc1ccc(C(C)NC(=O)c2cccnc2OCC)cc1OCC (centres undefined) | 2% | ? | -7%[11.4 µM] | 2% | -3% | ?
CCOC(=O)CSC1=NN2CCS(=O)(=O)N=C2S1 | 10µM* | 1% | -14% | -2% | 3% | 25%
Cc1ccccc1-n1nc2c(c1NC(=O)/C=C\c1ccc3c(c1)OCO3)CSC2 | -7% | ? | -37% | -11% | -25% | 12µM*
COc1ccc(C2=NOC(C(=O)Nc3cc(C)on3)C2)cc1OC (centres undefined) | -18% | -15% | -13% | 0% | 1% | 0%
NS(=O)(=O)c1ccc(Oc2ccc(S(N)(=O)=O)cc2)cc1 | 1% | -13% | -7% | -5% | 0% | 44%
N#CC1=C(N)C(C#N)(C#N)C(c2cccnc2)C2CN(C(=O)OCc3ccccc3)CC=C12 (centres undefined) | ? | ? | -26% | -5% | -3% | 9.3µM*
CCCCCCCCCCCCCCCC[n+]1cccc(C(=O)N(CC)CC)c1 | 0% | 5.2µM* | 380% | 0% | -67% | 2.6µM*
CC(C(=O)NC1CCCC1)N(Cc1ccco1)C(=O)c1snc(C(=O)NC2CCCC2)c1N (centres undefined) | -26% | 13µM* | 58% | -9% | 3% | nt
Cn1cc(CN2CCC(Oc3ccc(C(=O)N4CCCC4)cc3)CC2)cn1 | 50% | 4% | 73% | -4% | 0% | -24%
O=C(NCCCN1CCN(CCCNC(=O)c2cc([N+](=O)[O-])ccc2Cl)CC1)c1cc([N+](=O)[O-])ccc1Cl | -9% | 4.7µM* | -11% | -10% | 5% | ?
CC(C)Cn1nc(NS(=O)(=O)c2ccccc2)c2cc3ccccc3nc21 | -3% | 26% | -24% | 6% | 2% | ?
COc1ccccc1CC(=O)Nc1ccc(-c2nnc(-c3ccco3)o2)cc1 | 2% | 8.3µM* | 9% | -12% | 3% | 135%
